Screens deposited in PubChem by NMMLSC.
RGS16-Gao = regulators of human RGS16-Galphao interaction | bead-based flow cytometry RGS16-Galphao binding, fluorescence; actives lie on both sides | binding response (% of control), % at 10 µM | 220,000 tested, 0.38% active;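 further: Galphao activated by GDP with aluminum fluoride before binding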
RGS4-Gao reg = modulates binding of RGS4 to human Galphao | Multiplexed bead flow cytometry; actives lie on both sides | P09471 | binding response (% of control), % at 10 µM | 220,000 tested, 0.33% active; in the data active means binding response below about 49% or above about 150%; inactive means in between;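 further: fluorescent Galphao activated with aluminum fluoride binding bead-coupled RGS4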
Target sequence (P09471 whole entry, looked up): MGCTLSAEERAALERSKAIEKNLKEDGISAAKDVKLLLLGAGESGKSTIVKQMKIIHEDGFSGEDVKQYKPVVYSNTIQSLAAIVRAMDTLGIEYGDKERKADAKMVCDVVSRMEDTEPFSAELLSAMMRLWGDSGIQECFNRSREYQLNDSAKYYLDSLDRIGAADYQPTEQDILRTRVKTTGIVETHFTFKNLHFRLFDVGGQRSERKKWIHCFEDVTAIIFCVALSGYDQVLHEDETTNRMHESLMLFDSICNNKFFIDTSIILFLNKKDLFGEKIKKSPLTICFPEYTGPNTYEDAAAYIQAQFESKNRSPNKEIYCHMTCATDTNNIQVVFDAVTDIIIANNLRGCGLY
Avidin bead fluor = avidin bead compound fluorescence profile; Avidin beads, compound fluorescence 488/530 nm, flow cytometry; active compounds read high; fluorescence (KMESF) at 10 µM; 220,000 tested, 0.38% active; in the data active means fluorescence above about 47
RGS7-Gao = human RGS7-Galphao interaction regulation; P09471; Multiplexed bead flow cytometry, RGS7-Galphao binding; actives lie on both sides; binding response (% of control), % at 10 µM; 220,000 tested, 0.35% active; AID 1439; in the data active means binding response below about 49% or above about 150%; inconclusive means no clear call, values can overlap the other calls; inactive means in between;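 further: fluorescent Galphao held in activated GDP-AlF4 state binding bead-coupled RGS7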
RGS8-Gao reg = modulates binding of RGS8 to human Galphao; multiplexed bead flow cytometry; actives lie on both sides; response (percent of control binding), % at 10 µM; 220,000 tested, 0.34% active; in the data active means response below about 60% or above about 140%; inactive means in between;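 further: Galphao activated as the GDP aluminium fluoride complex binding bead-coupled RGS8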
GSH fluor = compound fluoresces at 488/530 nm on GSH beads; 190,000 tested, 0.25% active; GSH beads flow cytometry, compound fluorescence 488/530 nm; active compounds read high; fluorescence (KMESF) at 10 µM; AID 1776; in the data active means fluorescence above about 89;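 further: glutathione beads carrying GST-tagged Bcl family fusion proteins plus one bare bead set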
RGS4-Gao HTS = regulators of human RGS4-Galphao interaction. shares compounds with RGS16-Gao. multiplexed bead flow cytometry, RGS–Galpha-o binding. RGS4–Galpha-o binding response, % at 10 µM. 1,600 tested, 99% active;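 further: fluorescently labeled Galpha-o bound to GDP with aluminium fluoride binding biotinylated RGS beads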
Avidin counter = interferes with biotinylated probe binding to avidin beads | 1,700 tested, under 10 active | inhibition, % at 10 µM | streptavidin beads, fluorescein-biotin binding, flow cytometry | shares compounds with RGS16-Gao;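 active means inhibition above 50%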;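 further: median green fluorescence of gated singlet beads compared with DMSO control wells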
RGS8-Gao confirm = RGS8-Galphao interaction regulation, single point confirmation; binding response (% of control), % at 10 µM; shares compounds with RGS16-Gao; 1,700 tested, 3% active; bead-based flow cytometry RGS8-Galphao binding, fluorescence; actives lie on both sides; in the data active means binding response below about 72% or above about 130%; inactive means in between;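 further: Galphao activated as GDP AlF4 complex before binding bead RGS8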
RGS7-Gao single = RGS7-Galphao interaction regulation, single point confirmation; shares compounds with RGS16-Gao; bead-based flow cytometry RGS7-Galphao binding; actives lie on both sides; response (percent of control binding), % at 10 µM; 1,700 tested, 7.8% active; in the data active means response below about 75% or above about 130%; inactive means in between;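 further: fluorescent Galphao activated with GDP and aluminum fluoride binding bead-coupled RGS7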
RGS16-Gao conf = RGS16-Galphao interaction regulation, single point confirmation; shares compounds with RGS16-Gao; response (% of control binding), % at 10 µM; bead-based flow cytometry, RGS16-Galphao binding; actives lie on both sides; 1,700 tested, 4% active; AID 1838; in the data active means response below about 74% or above about 130%; inactive means in between;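 further: Galphao activated as the GDP aluminium fluoride complex binding bead-coupled RGS16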
RGS4-Gao single = confirmation of regulators of human RGS4-Galphao interaction; shares compounds with RGS16-Gao; RGS4-Galphao binding, multiplexed bead flow cytometry; actives lie on both sides; binding response (% of control), % at 10 µM; 1,700 tested, 4% active; in the data active means binding response below about 74% or above about 130%; inactive means in between
RGS19-Gao conf = confirmation of regulators of human RGS19-Galphao interaction; shares compounds with RGS16-Gao; bead-based flow cytometry RGS19-Galphao binding; actives lie on both sides; response (percent of control binding), % at 10 µM; 1,700 tested, 5% active; in the data active means response below about 50% or above about 160%; inactive means in between
Each line names hits and unclear results; the compound was inactive in the other large screens (follow-up assays come after a bar, where shown); [ ] = another dose, or the depositor's remark. In the library only some 1.2% were active in any assay of this set; here they are far more common. Unless noted, how the calls were made is not given here.

COc1ccc2c(c1)c1ncn(CCCN3CCOCC3)c(=O)c1n2C	none
O=C1NC(=Nc2ccccc2)CS1	RGS7-Gao inconclusive (no result: GSH fluor)
CCOC(=O)c1c(C)[nH]c(C(=O)CSc2nnc(-c3ccncc3)n2CC)c1C	none
COc1ccccc1NC(=O)/C(=C\c1cccs1)NC(=O)c1ccco1	Avidin bead fluor 49, RGS7-Gao inconclusive (no result: GSH fluor)
CCOc1cc(NC(=O)c2cnccn2)c(OCC)cc1NC(=O)c1cccc(F)c1	none
CCOc1ccccc1NS(=O)(=O)N(C)C	RGS4-Gao reg 11 | Avidin counter inactive | RGS8-Gao confirm inactive | RGS7-Gao single inactive | RGS16-Gao conf inactive | RGS4-Gao single inactive | RGS19-Gao conf inactive
CCCS(=O)(=O)N1CCCC(C(=O)NCCCN2CCN(c3cccc(Cl)c3)CC2)C1 (stereo not drawn)	RGS4-Gao reg 294.6[activator], Avidin bead fluor 150, RGS7-Gao 233.8[activator], RGS8-Gao reg 145.7[activator] | Avidin counter inactive | RGS8-Gao confirm inactive | RGS7-Gao single inactive | RGS16-Gao conf inactive | RGS4-Gao single inactive | RGS19-Gao conf inactive
COc1ccc2c(c1)CCc1sc(NC(=O)c3ccco3)nc1-2	none
CCOC(=O)c1[nH]ncc1CN1CCCC(C(=O)c2ccc(C(C)(C)C)cc2)C1 (stereo not drawn)	RGS8-Gao reg 140.1[activator] | RGS4-Gao HTS 113.9 | Avidin counter inactive | RGS8-Gao confirm inactive | RGS7-Gao single inactive | RGS16-Gao conf inactive | RGS4-Gao single inactive | RGS19-Gao conf inactive
CCc1nc(C)ccc1OC(=O)C12CC3CC(CC(C3)C1)C2	none
Cc1ccc(S(=O)(=O)N2CCOCC2)cc1C(=O)NCCCn1ccnc1	none
CCN(CC(=O)NC(C)C)C(=O)[C@H](C)NC(=O)c1ccc(Br)cc1	none
CCCN(CCC)c1nc(N(CCC)CCC)[nH]c(=O)n1	RGS16-Gao 9.2, RGS4-Gao reg 16, RGS7-Gao 5.2, RGS8-Gao reg 20 | Avidin counter inactive | RGS8-Gao confirm inactive | RGS7-Gao single inactive | RGS16-Gao conf inactive | RGS4-Gao single inactive | RGS19-Gao conf inactive
COc1ccc2c(c1)O/C(=C\c1sccc1C)C2=O	none
Nc1[nH]nc2nc(-c3ccccc3)[nH]c(=O)c12	RGS7-Gao inconclusive (no result: GSH fluor)
Cc1ccc(-n2nnnc2C(=Cc2ccc(N(C)C)cc2)c2nnnn2-c2ccc(C)cc2)cc1	RGS16-Gao 10.6, RGS4-Gao reg 22.7, RGS7-Gao 18.3, RGS8-Gao reg 13.9 (no result: Avidin bead fluor) | Avidin counter inactive | RGS8-Gao confirm inactive | RGS7-Gao single inactive | RGS16-Gao conf inactive | RGS4-Gao single inactive | RGS19-Gao conf inactive
